{
  "source": "PubChem BioAssay AID1159580",
  "about": "(chemical genetic matrix, 2015)",
  "test": "chemical genetic growth profiling, strain panel (AID 1159580);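 also: tested at 20 µM; growth read once vehicle control cultures reached saturation at 30 °C; 1 = growth at the plate median or of vehicle wells; lower values mean less growth of the strain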",
  "settings": "growth OD",
  "key": {"[1]": {"settings": "S. cerevisiae deletion strains, locus YAL013W, strain DEP1, hits give low values"}, "[2]": {"settings": "S. cerevisiae deletion strains, locus YBR229C, strain ROT2, hits give low values"}, "[3]": {"settings": "S. cerevisiae deletion strains, locus YDL101C, strain DUN1, hits give low values"}, "[4]": {"settings": "S. cerevisiae deletion strains, locus YDR150W, strain NUM1, hits give low values"}, "[5]": {"settings": "S. cerevisiae deletion strains, locus YEL061C, strain CIN8, hits give low values"}, "[6]": {"settings": "S. cerevisiae deletion strains, locus YGR078C, strain PAC10, hits give low values"}, "[7]": {"settings": "S. cerevisiae deletion strains, locus YHR030C, strain SLT2, hits give low values"}, "[8]": {"settings": "S. cerevisiae deletion strains, locus YHR087W, strain rtc3, hits give low values"}, "[9]": {"settings": "S. cerevisiae deletion strains, locus YJL187C, strain SWE1, hits give low values"}, "[10]": {"settings": "S. cerevisiae deletion strains, locus YJR043C, strain POL32, hits give low values"}, "[11]": {"settings": "S. cerevisiae deletion strains, locus YJR075W, strain HOC1, hits give low values"}, "[12]": {"settings": "S. cerevisiae deletion strains, locus YKL190W, strain CNB1, hits give low values"}, "[13]": {"settings": "S. cerevisiae deletion strains, locus YLR039C, strain RIC1, hits give low values"}, "[14]": {"settings": "S. cerevisiae deletion strains, locus YLR058C, strain SHM2 (second series), hits give low values"}, "[15]": {"settings": "S. cerevisiae deletion strains, locus YLR085C, strain ARP6, hits give low values"}, "[16]": {"settings": "S. cerevisiae deletion strains, locus YLR262C, strain YPT6, hits give low values"}, "[17]": {"settings": "S. cerevisiae deletion strains, locus YML094W, strain GIM5, hits give low values"}, "[18]": {"settings": "S. cerevisiae deletion strains, locus YMR219W, strain ESC1, hits give low values"}, "[19]": {"settings": "S. cerevisiae deletion strains, locus YMR263W, strain SAP30, hits give low values"}, "[20]": {"settings": "S. cerevisiae deletion strains, locus YNL128W, strain TEP1, hits give low values"}, "[21]": {"settings": "S. cerevisiae deletion strains, locus YNL153C, strain GIM3, hits give low values"}, "[22]": {"settings": "S. cerevisiae deletion strains, locus YNL298W, strain CLA4 (second series), hits give low values"}, "[23]": {"settings": "S. cerevisiae deletion strains, locus YNL322C, strain KRE1, hits give low values"}, "[24]": {"settings": "S. cerevisiae deletion strains, locus YNR030W, strain Alg12, hits give low values"}, "[25]": {"settings": "S. cerevisiae deletion strains, locus YPL055C, strain LGE1, hits give low values"}, "[26]": {"settings": "S. cerevisiae deletion strains, locus YPL241C, strain CIN2, hits give low values"}, "[27]": {"settings": "S. cerevisiae deletion strains, locus YPR135W, strain CTF4, hits give low values"}, "[28]": {"settings": "S. cerevisiae strains, strain wild type, hits give low values"}, "[29]": {"settings": "S. cerevisiae deletion strains, locus YMR307W, strain GAS1, hits give low values"}},
  "note": "In all, about 5,500 compounds went through this assay and about 2,000 (36%) were called active. Not shown: some 18% with an inconclusive outcome. The list shows a part of the results. Values without a mark were called inactive. Rule as the data show it: active = normalized growth mostly below about 0.91 (no sharp cut-off); inconclusive = no clear call, values can overlap the other calls; inactive = mostly above about 0.92.",
  "data": [
    {"smiles": "O=C1c2cccc3cc([N+](=O)[O-])cc(c23)C(=O)N1CCO", "values": [
      {"measurement": "normalized growth", "setting": "[1]", "result": 0.992},
      {"measurement": "normalized growth", "setting": "[2]", "result": 1.02},
      {"measurement": "normalized growth", "setting": "[3]", "result": 0.974},
      {"measurement": "normalized growth", "setting": "[4]", "result": 0.995},
      {"measurement": "normalized growth", "setting": "[5]", "result": 1.01},
      {"measurement": "normalized growth", "setting": "[6]", "result": 0.988},
      {"measurement": "normalized growth", "setting": "[7]", "result": 1.04},
      {"measurement": "normalized growth", "setting": "[8]", "result": 1.02},
      {"measurement": "normalized growth", "setting": "[9]", "result": 0.984},
      {"measurement": "normalized growth", "setting": "[10]", "result": 0.995},
      {"measurement": "normalized growth", "setting": "[11]", "result": 1.02},
      {"measurement": "normalized growth", "setting": "[12]", "result": 1.02},
      {"measurement": "normalized growth", "setting": "[13]", "result": 1.03},
      {"measurement": "normalized growth", "setting": "[14]", "result": 1.01},
      {"measurement": "normalized growth", "setting": "[15]", "result": 0.908},
      {"measurement": "normalized growth", "setting": "[16]", "result": 1.05},
      {"measurement": "normalized growth", "setting": "[17]", "result": 0.976},
      {"measurement": "normalized growth", "setting": "[18]", "result": 1.01},
      {"measurement": "normalized growth", "setting": "[19]", "result": 0.984},
      {"measurement": "normalized growth", "setting": "[20]", "result": 1},
      {"measurement": "normalized growth", "setting": "[21]", "result": 1.02},
      {"measurement": "normalized growth", "setting": "[22]", "result": 0.975},
      {"measurement": "normalized growth", "setting": "[23]", "result": 1.01},
      {"measurement": "normalized growth", "setting": "[24]", "result": 0.985},
      {"measurement": "normalized growth", "setting": "[25]", "result": 0.991},
      {"measurement": "normalized growth", "setting": "[26]", "result": 1.01},
      {"measurement": "normalized growth", "setting": "[27]", "result": 0.89},
      {"measurement": "normalized growth", "setting": "[28]", "result": 1.01}
    ]},
    {"smiles": "Cc1nc2c([nH]1)c(=O)n(C)c(=O)n2Cc1ccco1", "values": [
      {"measurement": "normalized growth", "setting": "[1]", "result": 1.04},
      {"measurement": "normalized growth", "setting": "S. cerevisiae deletion strains, locus YAL040C, strain CLN3, hits give low values", "result": 1},
      {"measurement": "normalized growth", "setting": "S. cerevisiae deletion strains, locus YCL061C, strain MRC1 (second series), hits give low values", "result": 1.01},
      {"measurement": "normalized growth", "setting": "[4]", "result": 1},
      {"measurement": "normalized growth", "setting": "S. cerevisiae deletion strains, locus YDR363W, strain ESC2, hits give low values", "result": 1.03},
      {"measurement": "normalized growth", "setting": "S. cerevisiae deletion strains, locus YER002W, strain NOP16, hits give low values", "result": 0.998},
      {"measurement": "normalized growth", "setting": "[29]", "result": 1.02},
      {"measurement": "normalized growth", "setting": "S. cerevisiae deletion strains, locus YNL175C, strain NOP13, hits give low values", "result": 1.01},
      {"measurement": "normalized growth", "setting": "S. cerevisiae deletion strains, locus YNL197C, strain WHI3, hits give low values", "result": 1.01},
      {"measurement": "normalized growth", "setting": "S. cerevisiae deletion strains, locus YNL224C, strain SQS1, hits give low values", "result": 0.995},
      {"measurement": "normalized growth", "setting": "[23]", "result": 1.02},
      {"measurement": "normalized growth", "setting": "S. cerevisiae deletion strains, locus YOR083W, strain WHI5 (second series), hits give low values", "result": 1.05},
      {"measurement": "normalized growth", "setting": "[25]", "result": 1.01}
    ]},
    {"smiles": "O=C1c2cccc3c([N+](=O)[O-])ccc(c23)C(=O)N1Cc1ccco1", "values": [
      {"measurement": "normalized growth", "setting": "[1]", "result": "0.81 (active)"},
      {"measurement": "normalized growth", "setting": "[2]", "result": 0.94},
      {"measurement": "normalized growth", "setting": "S. cerevisiae deletion strains, locus YCL061C, strain MRC1, hits give low values", "result": "0.896 (active)"},
      {"measurement": "normalized growth", "setting": "[3]", "result": "0.873 (active)"},
      {"measurement": "normalized growth", "setting": "[4]", "result": "0.763 (active)"},
      {"measurement": "normalized growth", "setting": "[5]", "result": "0.909 (active)"},
      {"measurement": "normalized growth", "setting": "[6]", "result": "0.879 (active)"},
      {"measurement": "normalized growth", "setting": "[7]", "result": "0.321 (active)"},
      {"measurement": "normalized growth", "setting": "[8]", "result": 0.974},
      {"measurement": "normalized growth", "setting": "[9]", "result": 0.995},
      {"measurement": "normalized growth", "setting": "[10]", "result": "0.791 (active)"},
      {"measurement": "normalized growth", "setting": "[11]", "result": 0.97},
      {"measurement": "normalized growth", "setting": "[12]", "result": 0.934},
      {"measurement": "normalized growth", "setting": "[13]", "result": 0.852},
      {"measurement": "normalized growth", "setting": "[14]", "result": 0.972},
      {"measurement": "normalized growth", "setting": "[15]", "result": "0.341 (active)"},
      {"measurement": "normalized growth", "setting": "[16]", "result": 0.815},
      {"measurement": "normalized growth", "setting": "[17]", "result": "0.797 (active)"},
      {"measurement": "normalized growth", "setting": "[18]", "result": 0.98},
      {"measurement": "normalized growth", "setting": "[19]", "result": "0.796 (active)"},
      {"measurement": "normalized growth", "setting": "[29]", "result": 0.739},
      {"measurement": "normalized growth", "setting": "[20]", "result": 0.958},
      {"measurement": "normalized growth", "setting": "[21]", "result": "0.899 (active)"},
      {"measurement": "normalized growth", "setting": "[22]", "result": "0.753 (active)"},
      {"measurement": "normalized growth", "setting": "[23]", "result": 0.997},
      {"measurement": "normalized growth", "setting": "[24]", "result": "0.559 (active)"},
      {"measurement": "normalized growth", "setting": "[25]", "result": "0.628 (active)"},
      {"measurement": "normalized growth", "setting": "[26]", "result": "0.634 (active)"},
      {"measurement": "normalized growth", "setting": "[27]", "result": "0.382 (active)"},
      {"measurement": "normalized growth", "setting": "[28]", "result": 0.935}
    ]}
  ]
}
